Shiga toxin inh = Shiga toxin inhibition. 9.2% of 290,000 active. Vero cells, Shiga toxin protein synthesis inhibition reporter. inhibition, % at 38.7 µM; in the data active means inhibition mostly above about 28%, no sharp cut-off; inactive means mostly below about 43%; further: 0% is about no effect
NS1 function inh = blocks influenza NS1 protein function | 0.4% of 270,000 active | Potency, µM (highest dose often 46.1 µM), for inactives: at the highest dose activity, positive = more growth; further: potency means the concentration at half of the fitted maximal effect; actives are rising curves; nearly all actives have a fitted effect of over 50% in size
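A cell-based growth assay was used: compounds that relieve NS1-induced slow growth of budding yeast raise OD600. Assay medium was yeast nitrogen base with ammonium sulphate and -URA supplement, pH 6.0, with 2% galactose.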
SARS PLpro yeast = inhibitors of SARS-CoV papain-like protease in yeast; S. cerevisiae expressing SARS-CoV PLpro, growth rescue; 0.19% of 330,000 active; Potency, µM (top dose mostly 32.9 µM), without a hit: at the highest dose activity, positive = growth rescue, actives largely listed as activators; AID 485353; further: potency means the concentration at half of the fitted maximal effect; 0% is about no effect; nearly all actives have a fitted effect of over 55% in size
CHX counter = counter-screen for Shiga toxin inhibitors: cycloheximide protein synthesis inhibition; cell reporter, cycloheximide protein synthesis inhibition counterscreen; max response, %; 12% of 300,000 active; AID 2314; in the data active means max response mostly above about 13%, no sharp cut-off; inactive means mostly below about 14%; further: read at 38.3 µM for the half of the compounds with a filed dose; 0% is about no effect
Active calls of the source: *; u = inconclusive; x = no result shown; + = active, no number. Sampled rows, rich in hits. Any-hit rate of the full collection: about 12%. Unless noted, the call rests on the fitted dose curve.

SMILES | Shiga toxin inh | NS1 function inh | SARS PLpro yeast | CHX counter
CC(C)CCN1NC2(CCCC(C)C2)NC1=S (configuration not stated) | 25 | 0% | 0% | 8
CCCOc1ccc(/C=N/Nc2cccc([N+](=O)[O-])c2)c(O)c1 | 81* | -31% | -15% | 82*
Cc1cccc(/C=C\c2nc3ccccc3c(=O)[nH]2)c1 | 93* | -20% | 12% | 70*
OCCNCc1ccc(OCc2ccc(Cl)cc2Cl)cc1 | 35 | -4% | -2% | 25*
CC(C)C(=O)NNc1nc2ccccc2s1 | 51* | 23% | 1% | 38*
COc1cccc(NS(=O)(=O)NC(=O)c2c(C)[nH]c3ccccc23)c1 | 30* | 4% | 1% | 31*
COCCNC(=O)CN1C(=O)NC(c2ccccc2)(c2ccccc2)C1=O | -3 | 2% | 0% | -2
COc1ccc(/C(N)=N/OC(=O)Cc2cccs2)cc1OC | 33* | -1% | -2% | 27*
COc1ccc(Cn2c(O)c(C=Nc3ccc(OC)cc3)c3ccccc3c2=O)cc1 | -6 | 11% | 17% | -3
CCc1ccc(CN(C)C(=O)C2CCC(=O)N(CC3CCCCC3)C2)cc1 (configuration not stated) | 11 | 2% | -4% | 38*
CN(C)S(=O)(=O)Nc1ccc(Oc2ccccc2)cc1 | -25 | -46% | -2% | -1
COc1cc(/C=N/NC(=O)c2cccc(C(=O)N/N=C/c3ccc(O)c(OC)c3)n2)ccc1O | 19 | 5% | -2% | 10
CCSc1nnc(NC(=O)c2ccccc2)s1 | 76* | -26% | -47% | 37*
O=c1[nH]c(/C=C/c2ccc(Br)cc2)nc2ccccc12 | 85* | -2% | 0% | 45*
O=C(c1ccc(F)cc1)N1CCCC(c2nc(-c3ccncc3)no2)C1 (configuration not stated) | x | x | 0% | x
Cc1ccc(O)c(-c2cc(C(=O)Nc3cccnc3)[nH]n2)c1 | 80* | 6% | -2% | 31*
Cc1ccc(-n2ncc3c(SCc4ccccn4)ncnc32)c(C)c1 | 110* | x | -21% | 44*
Cc1cc(=O)oc2cc(OCCc3ccccc3)ccc12 | 83* | -63% | -3% | 42*
Cc1cc(C)c(O)c(NC(=S)NC(=O)Cc2ccccc2)c1 | 5 | 0% | -9% | -1
Cc1ccsc1/C=N/Nc1cccc(C(=O)O)c1 | 118* | x | 0% | 56*
Cc1csc(NC(=O)c2sccc2C)n1 | 91* | -1% | -5% | 59*
CC(=O)Nc1nc2ccc(-c3nc4ccccc4o3)cc2s1 | 54* | -11% | -33% | 61*
C[n+]1ccccc1/C=C/c1ccc([N+](=O)[O-])cc1 | 3 | 5% | 1% | -2
O=C(Nc1nc(=O)c2ccccc2s1)c1ccc(F)cc1 | 50* | -4% | -4% | 15*
Cc1c(/C=C/C(=O)c2ccccc2O)cnn1C | + | -9% | -2% | 71*
SMILES | Shiga toxin inh | NS1 function inh | SARS PLpro yeast | CHX counter
Cc1ccc(NC(=O)C2Cc3ccccc3O/C2=N\O)cc1C (configuration not stated) | 74* | 1% | 2% | 49*
CCOc1cccc(-c2cc(=O)[nH][nH]2)c1 | 14 | 30% | 17% | 1
COc1ccc(Cc2nc3ccc(C(=O)N4C[C@@H](C)O[C@@H](C)C4)cc3o2)cc1OC | 62* | 1% | -7% | 44*
O=C1c2ccccc2NC(c2cccc(O)c2)N1Cc1ccco1 (configuration not stated) | -5 | 3% | 0% | -3
COc1ccc(Nc2nc(N)nc(C(F)(F)F)n2)c(OC)c1 | 46 | -6% | -2% | 25*
COc1ccc2cc(/C=C/C(=O)N3CCN(CC(=O)N4CCCCCC4)CC3)ccc2c1 | 44* | -7% | 0% | 37*
COC(=O)c1csc(S(=O)(=O)N2CCOCC2)c1OC | 4 | -18% | 23% | 1
CCc1ccc(OCc2ccc(C(=O)O)o2)cc1 | 101* | -2% | -3% | 64*
C/C(=N/NC(=O)c1ccncc1)c1ccc(NC(=O)c2ccccc2)cc1 | 22 | -6% | -2% | 9
CN(C)CCN(C(=O)CN1C(=O)c2ccccc2C1=O)c1nc2cc3c(cc2s1)OCO3 | 49 | u | -1% | 27*
O=C(CCc1ccccc1)NNC(=O)Nc1cccc(Cl)c1 | 36 | 5% | -2% | 17*
CN(C)N=Nc1ccc(S(N)(=O)=O)cc1 | -6 | 3% | 1% | -4
CCOc1cc(C2c3c(n[nH]c3C)C(=O)N2c2ccc(Br)cc2)ccc1O (configuration not stated) | 38* | 4% | 6% | 31*
CN(Cc1ccco1)C(=O)C1CCN(c2nnc(-n3cccc3)s2)CC1 | 21 | -1% | 4% | -4
C/C(=C\C(=O)c1cccnc1)Nc1ccc(C(=O)O)cc1 | -9 | 2% | 3% | -2
CCCCNc1c(CN)cnc2cc(Cl)ccc12 | x | -6% | x | x
O=C(Nc1cnc2ccccn2c1=O)c1ccc(Cl)cc1 | 113* | -16% | 3% | 33*
O=C1/C(=C/c2cccs2)COc2ccccc21 | 93* | -9% | -24% | 34*
CCOc1ccc(NC(=O)C(c2ccccn2)N(C(=O)CCl)c2ccc(OCC)cc2)cc1 (configuration not stated) | + | 23% | 14% | 49*
NC(=O)C1=C[C@@H](c2ccc(C(F)(F)F)cc2)C[C@@H](OCCCCO)O1 | -11 | 1% | -3% | 7
O=C(Cn1nnc2ccccc21)c1ccc([N+](=O)[O-])cc1 | 13 | 12% | -1% | 5
O=C(Nc1nc2ccsc2c(=O)s1)c1ccc(Cl)cc1 | 88* | -4% | -1% | 30*
CCc1ccc(NC(=O)C2C3C=CC(C4CC34)C2C(=O)O)cc1 (configuration not stated) | 19 | -3% | 6% | 14*
COc1cc(SC)ccc1C(=O)Nc1ccc2ncccc2c1 | 30* | -29% | -15% | 27*
COC(=O)c1ccc(COc2ccccc2/C=C/C(=O)c2ccc(OCC(=O)O)cc2)cc1 | 47 | -18% | 11% | 1
SMILES | Shiga toxin inh | NS1 function inh | SARS PLpro yeast | CHX counter
Cc1ccccc1OCCCC(=O)NC1CCCCC1 | x | -8% | -4% | 13*
Cc1ccc(SCC(c2ccccc2)N2CCN(CCc3ccccc3)CCC2=O)cc1 (configuration not stated) | 35* | x | x | 48*
CCOC(=O)N1CCC(NCCNC(=O)c2ccc(F)c(F)c2)CC1 | x | x | 2% | x
COc1ccc(S(=O)(=O)Nc2cc(C)nn2-c2ccccc2)cc1 | -14 | 17% | 8% | 0
CCOc1ccc(-c2cccc(NC(=O)c3ccco3)c2)nn1 | x | x | -5% | x
C=CCNC(=S)NNC(=O)CCC(O)CCCCC (configuration not stated) | -16 | -7% | -3% | -2
O=C(COc1ccc(Cl)cc1Cl)Nc1ccc(CN2CCOCC2)cc1 | -2 | -18% | 1% | -1
Cc1ccc(C(=O)NNC(=S)Nc2cccc3ccccc23)s1 | 67* | 4% | 1% | 30*
COCCn1nnnc1C(c1cccs1)N1CCN(c2cccc(C(F)(F)F)c2)CC1 (configuration not stated) | -17 | -9% | -5% | -2
CC(/C=N/NC(=O)c1cc(-c2ccc(C)o2)[nH]n1)=C\c1ccccc1 | -6 | 14% | 5% | -2
O=C(CNC(=O)c1ccc(S(=O)(=O)N2CCCC2)cc1)N/N=C/c1ccco1 | -1 | x | 1% | -2
O=[N+]([O-])C1C(c2ccccc2)=NOC1c1ccccc1O (configuration not stated) | 25* | -108% | -12% | 24*
CCCCn1c(N)c(N(CC(C)C)C(=O)c2cc3c(s2)CCCCC3)c(=O)[nH]c1=O | x | x | 3% | x
C/C(=N\NC(=O)c1cc(C(C)(C)C)[nH]n1)C12CC3CC(CC(C3)C1)C2 | 19 | 0% | 0% | 23*
CCC(C)/C=C(C)/C=C/C1=CC2=C(Cl)C(=O)C(C)(OC(C)=O)C(=O)C2=CO1 (configuration not stated) | 24 | 9% | 5% | 11*
